Measured values taken from PubChem BioAssay (NCATS).
Inconclusive results are not listed. The source made the active and inactive calls. Unless noted, calls follow the shape of the dose curve; as a rule, active = well fitted curve in the direction sought with a large enough effect; inconclusive = small, poorly fitted or top-dose-only effect, or another doubt; inactive = no such curve, though single readings can be large; an effect the other way counts as inactive or inconclusive. Numbered stars: 1 amine (or outer) side, 2 acyl side, 3 side chain; on linkers, the order of the positions; unused ones are H or OH. Bridge positions count the residues as written; N and C are the ends. Square brackets hold non-standard residues; d marks the D form. Peptide text beside a SMILES is read from it. * marks the point of attachment. ξ: configuration not given here. ΔAla(Z-3-ureido) = NC(=O)N/C=C(\N)C(=O)O; ξDab(CH2SO3H) = NC(CCNCS(=O)(=O)O)C(=O)O; X2 = NC1=NC(O)CC(C(N[*:1])C(=O)[*:2])N1; X1 = NC1=NCCC(C(N[*:1])C(=O)[*:2])N1; Heptanoyl(6-Me) = CC(C)CCCCC(=O)*; ξβ3hOrn = NCCCC(N)CC(=O)*; Orn = NCCC[CH](N)C(=O)O; Dab = NCC[CH](N)C(=O)O; Dap = NC[CH](N)C(=O)O

Legend:
[1] = S16 Schwann cell PMP22 intronic element beta-lactamase assay (AID 624044; calls by dose curve; also: nearly all actives have a fitted effect of over 15% in size; also: potency is read from the fitted curve at half-maximal effect)
Procedure, shortened: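 Rat S16 Schwann cells with beta-Lac driven by a PMP22 intronic element, compound-treated 24 h at 37 °C. LiveBLAzer FRET B/G read: 460 nm normalized to potassium clavulanate vs DMSO; 535 nm FRET as viability; concentration-effect curves classified.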

CP260 = assay: qHTS profiling for inhibitors of Plasmodium falciparum proliferation (AID 504749); also: nearly all actives have a fitted effect of over 60% in size; also: potency is read from the fitted curve at half-maximal effect; conditions: P. falciparum in erythrocytes, SYBR Green DNA, 72 h; series mostly up to 28.7 µM
Procedure, shortened: (§1)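 Infected RBCs, 0.3% parasitemia/2.5% Hct final; cpd 72 h, 37 C, 5% CO2; lysis buffer with saponin/triton/SYBR Green I, o/n RT dark; FI 485/535; norm. to artemisinin (0.29 uM) and DMSO.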

DIV14 = assay: as above; conditions: P. falciparum in erythrocytes, SYBR Green DNA, 72 h; series mostly up to 28.7 µM
Procedure, shortened: as §1

DIV17 = assay: as above; conditions: P. falciparum in erythrocytes, SYBR Green DNA, 72 h; series mostly up to 28.7 µM
Procedure, shortened: as §1

ICS = assay: as above; conditions: P. falciparum in erythrocytes, SYBR Green DNA, 72 h; series mostly up to 28.7 µM
Procedure, shortened: as §1

[2] = target: Luciferin 4-monooxygenase (Photinus pyralis) (UniProt P08659); assay: Biochemical firefly luciferase enzyme assay for NPC (AID 624030); also: nearly all actives have a fitted effect of over 70% in size; also: potency is read from the fitted curve at half-maximal effect
Procedure, shortened: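 Direct inhibition of firefly luciferase enzyme (10 nM final, 50 mM Tris Acetate) assessed by luminescence within 5 minutes. Percent activity scaled between DMSO and PTC124 positive control, with concentration-effect curves classified by fit quality and response.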

[3] = S16 Schwann cell viability assay (CellTiter-Glo assay) (AID 624031); also: nearly all actives have a fitted effect of over 70% in size; also: potency is read from the fitted curve at half-maximal effect
Procedure, shortened: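 Following overnight culture in 10% FBS DMEM, parental S16 rat Schwann cells are dosed for 24 h at 37 °C. Viability is read as CellTiter-Glo luminescence and expressed as % activity relative to DMSO (0%) and no-cell wells.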

W2 = assay: qHTS profiling for inhibitors of Plasmodium falciparum proliferation (AID 504749); also: nearly all actives have a fitted effect of over 60% in size; also: potency is read from the fitted curve at half-maximal effect; conditions: P. falciparum in erythrocytes, SYBR Green DNA, 72 h; series mostly up to 28.7 µM
Procedure, shortened: as §1

[4] = target: Cytochrome P450 3A4 (Homo sapiens) (UniProt P08684); assay: qHTS Assay for Inhibitors and Substrates of Cytochrome P450 3A4 (AID 884); also: nearly all actives have a fitted effect of over 50% in size; also: potency is read from the fitted curve at half-maximal effect
Procedure, shortened: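 20 nM human CYP3A4 with 25 uM Luciferin-PPXE (at KM) in 200 mM KPO4, preincubated 10 min with compound; NADPH regeneration started a 60 min RT reaction. Luciferin detected by luminescence, normalized to 57 uM ketoconazole as full inhibition.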

[5] = target: DNA dC->dU-editing enzyme APOBEC-3G (Homo sapiens) (UniProt Q9HC16); assay: qHTS for inhibitors of Vif-A3G interactions: Validation (AID 588379)
Procedure, shortened: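 HeLa cells stably expressing Vif and A3G-eYFP, 700 cells/well, incubated overnight at 37 deg C, then exposed to compound overnight at 37 deg C. Inhibition of Vif-mediated degradation read as increased yellow fluorescence (Ex 488/Em 500-530) by laser-scanning cytometry.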

[6] = target: Cytochrome P450 3A4 (Homo sapiens) (UniProt P08684); assay: qHTS Assay for Activators of Cytochrome P450 3A4 (AID 885); also: nearly all actives have a fitted effect of over 65% in size
Procedure, shortened: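 Steps: enzyme/substrate mix dispensed; compound added, 10 min RT; NADPH regeneration solution added, 60 min RT; luciferin detection buffer stops reaction; 20 min later luminescence measured.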

[7] = Confirmation and Secondary Assay for Modulators of Hemoglobin Beta Chain Splicing at IVS2 654 locus (AID 910);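 also: HeLa cells stably carrying EGFP split by mutant beta-globin IVS2-654 intron; per-well total GFP intensity by laser scanning cytometry after 2-day treatment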
Procedure, shortened: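 Readout: per-well total peak green fluorescence (488 nm ex, 500–520 nm em) from objects 5–250 µm, reflecting correct splicing of an EGFP-654 reporter. Compounds were applied for 2 days at 37 °C to overnight-plated HeLa EGFP-654 cells; controls were DMSO and 500 nM IVS2-654 PNA.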

[8] = Confirmation and Secondary Assay for Modulators of Hemoglobin Beta Chain Splicing at IVS2 705 locus (AID 930);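 also: HeLa cells stably expressing the EGFP-705 splicing reporter; GFP fluorescence per well restored by corrected splicing of the IVS2-705 intron in EGFP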
Procedure, shortened: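 HeLa IVS2-705 EGFP reporter cells, 500/well, compound 2 d at 37C; correct splicing yields fluorescent EGFP. Control: 500 nM antisense PNA. Read-out: total peak GFP intensity.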

Measured: Potency

Luciferin 4-monooxygenase (Photinus pyralis), sequence (P08659 whole entry, looked up): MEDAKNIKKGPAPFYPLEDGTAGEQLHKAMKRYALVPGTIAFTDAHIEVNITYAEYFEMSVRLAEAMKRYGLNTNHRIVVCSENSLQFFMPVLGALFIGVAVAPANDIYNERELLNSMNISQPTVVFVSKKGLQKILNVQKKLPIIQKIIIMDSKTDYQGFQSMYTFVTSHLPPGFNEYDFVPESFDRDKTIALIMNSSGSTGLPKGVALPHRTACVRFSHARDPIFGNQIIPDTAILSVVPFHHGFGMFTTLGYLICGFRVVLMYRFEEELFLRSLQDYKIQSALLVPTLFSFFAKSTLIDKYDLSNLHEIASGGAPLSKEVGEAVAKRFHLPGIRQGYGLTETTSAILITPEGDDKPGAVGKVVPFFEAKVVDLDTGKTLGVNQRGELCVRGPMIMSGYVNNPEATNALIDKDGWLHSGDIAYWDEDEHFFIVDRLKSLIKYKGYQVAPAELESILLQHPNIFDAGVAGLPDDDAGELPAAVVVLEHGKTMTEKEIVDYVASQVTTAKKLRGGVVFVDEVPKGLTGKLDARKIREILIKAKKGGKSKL
DNA dC->dU-editing enzyme APOBEC-3G (Homo sapiens), sequence (Q9HC16 whole entry, looked up): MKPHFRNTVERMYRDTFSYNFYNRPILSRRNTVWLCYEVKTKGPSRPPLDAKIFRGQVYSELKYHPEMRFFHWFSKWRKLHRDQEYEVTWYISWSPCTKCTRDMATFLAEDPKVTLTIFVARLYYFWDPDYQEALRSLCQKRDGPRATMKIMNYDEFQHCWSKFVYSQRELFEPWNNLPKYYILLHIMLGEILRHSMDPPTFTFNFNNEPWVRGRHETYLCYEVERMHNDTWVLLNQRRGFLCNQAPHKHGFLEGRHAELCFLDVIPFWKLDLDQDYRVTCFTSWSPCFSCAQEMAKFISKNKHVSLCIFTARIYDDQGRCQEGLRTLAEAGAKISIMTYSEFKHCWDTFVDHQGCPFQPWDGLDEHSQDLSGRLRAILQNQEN
Cytochrome P450 3A4 (Homo sapiens), sequence (P08684 whole entry, looked up): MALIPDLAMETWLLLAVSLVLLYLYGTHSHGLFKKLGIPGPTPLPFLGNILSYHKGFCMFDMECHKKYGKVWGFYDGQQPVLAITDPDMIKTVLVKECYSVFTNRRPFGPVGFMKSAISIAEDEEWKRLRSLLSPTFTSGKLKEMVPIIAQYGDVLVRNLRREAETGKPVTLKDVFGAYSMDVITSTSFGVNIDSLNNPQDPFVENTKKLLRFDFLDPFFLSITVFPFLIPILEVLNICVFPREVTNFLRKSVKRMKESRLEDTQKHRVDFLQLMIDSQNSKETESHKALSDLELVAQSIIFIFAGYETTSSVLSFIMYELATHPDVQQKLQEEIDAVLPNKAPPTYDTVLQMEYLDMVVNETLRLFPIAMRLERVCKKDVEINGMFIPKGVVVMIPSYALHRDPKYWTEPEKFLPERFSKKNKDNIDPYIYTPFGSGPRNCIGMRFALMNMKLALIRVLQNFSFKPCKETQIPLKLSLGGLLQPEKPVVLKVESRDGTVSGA

O=C(O)c1ccccc1-c1c2cc(Br)c(=O)c(Br)c-2oc2c(Br)c(O)c(Br)cc12
inactive: [1] | CP260 | DIV14 | DIV17 | ICS

CC1(C)C(/C=C/C=C/C=C/C=C2\N(CCCCS(=O)(=O)O)c3ccc4ccccc4c3C2(C)C)=[N+](CCCCS(=O)(=O)[O-])c2ccc3ccccc3c21
active: [2] 28.7 µM
inactive: [3] | [1] | DIV14 | DIV17 | ICS

CCOC(=O)C(CS)NCCN[C@@H](CS)C(=O)OCC (stereo partly specified)
inactive: [2] | [3] | [1] | CP260 | DIV14 | DIV17 | ICS | W2

NC(=O)CCC1NC(=O)C(Cc2ccccc2)NC(=O)C(Cc2ccc(O)cc2)NC(=O)CCSSCC(C(=O)N2CCCC2C(=O)NC(CCCN=C(N)N)C(=O)NCC(N)=O)NC(=O)C(CC(N)=O)NC1=O (stereo unspecified)
inactive: [2] | [3] | [1] | CP260 | DIV14 | DIV17 | ICS | W2

CC(C)CC(NC(=O)C(COC(C)(C)C)NC(=O)C(Cc1ccc(O)cc1)NC(=O)C(CO)NC(=O)C(Cc1c[nH]c2ccccc12)NC(=O)C(Cc1cnc[nH]1)NC(=O)C1CCC(=O)N1)C(=O)NC(CCCN=C(N)N)C(=O)N1CCCC1C(=O)NNC(N)=O (stereo unspecified)
inactive: [2] | [3] | DIV14 | DIV17 | ICS | W2

CC1CCC2[C@](C)(CO)C(O)CC[C@]2(C)C12CCC(CO)(CCO)O2 (stereo partly specified)
inactive: [4] | [5]

Cn1cc(O)nc1NC(=O)Nc1cccc(Cl)c1
inactive: [2] | [3] | [1] | CP260 | DIV14 | DIV17 | ICS | W2

O=C1/C(=C\c2cccs2)CCC/C1=C/c1cccs1
active: [2] 5.73 µM
inactive: [3] | [1] | CP260 | DIV14 | ICS

C=CC1=C(C(=O)O)N2C(=O)[C@@H](NC(=O)C(N=O)c3csc(N)n3)[C@H]2SC1 (stereo partly specified)
inactive: [2] | [3] | [1] | CP260 | DIV14 | DIV17 | ICS

O=C(/C=C/c1ccc(O)cc1)c1c(O)cc(O)cc1O
active: [4] 7.94 µM
inactive: [6] | [5]

CCC(C)C1NC(=O)C(Cc2ccc(O)cc2)NC(=O)C(N)CSSCC(C(=O)N2CCCC2C(=O)NC(CC(C)C)C(=O)NCC(N)=O)NC(=O)C(CC(N)=O)NC(=O)C(CCC(N)=O)NC1=O (stereo unspecified)
inactive: CP260 | DIV14 | DIV17 | ICS | W2

C[C@H]1O[C@@H](O[C@H]2[C@@H](O)C[C@H](O[C@H]3[C@@H](O)C[C@H](O[C@H]4CC[C@]5(C)C6CC[C@]7(C)[C@@H](C8=CC(=O)OC8)CC[C@]7(O)C6CC[C@@H]5C4)O[C@@H]3C)O[C@@H]2C)C[C@H](O)[C@@H]1O (stereo partly specified)
inactive: [4] | [5]

O=C(/C=C/c1ccc(O)cc1)c1cccs1
active: [4] 1.26 µM
inactive: [6] | [5]

COc1ccc(/C=C/C(=O)c2cccs2)cc1OC
active: [4] 2.51 µM

NCCCC(N)CC(=O)NCC1NC(=O)C(CO)NC(=O)C(N)CNC(=O)C(C2CCN=C(N)N2)NC(=O)/C(=C/NC(N)=O)NC1=O (stereo not drawn) (H-[Dap]S[Dap](ξβ3hOrn)[ΔAla(Z-3-ureido)][X1]; lactam 1-C; configuration not given here)
inactive: [2] | [3] | [1] | CP260 | DIV14 | DIV17 | ICS | W2

C[C@H](C(=O)O)c1cccc(C(=O)c2ccccc2)c1
inactive: [5]

OC[C@H]1O[C@@H](n2cnc3c(NCc4ccccc4)ncnc32)[C@H](O)[C@@H]1O
inactive: [4]

CC(C)C[C@H](NC(=O)[C@@H](Cc1c[nH]c2ccccc12)NC(=O)[C@@H](Cc1ccc(O)cc1)NC(=O)[C@@H](CO)NC(=O)[C@@H](Cc1c[nH]c2ccccc12)NC(=O)C(Cc1cnc[nH]1)NC(=O)C1CCC(=O)N1)C(=O)N[C@@H](CCCN=C(N)N)C(=O)N1CCC[C@@H]1C(=O)NCC(N)=O (stereo partly specified)
inactive: [2] | [3] | [1] | CP260 | DIV14 | DIV17 | ICS | W2

CN(C)c1ccc(O)c2c1C[C@@H]1C[C@H]3C(N(C)C)C(=O)C(C(N)=O)=C(O)[C@@]3(O)C(=O)C1=C2O (stereo partly specified)
inactive: [6] | [7] | [8] | [2]

C[N+]1(C)C2CCC1CC(OC(=O)C(O)c1ccccc1)C2 (stereo unspecified)
inactive: [4] | [8] | [2]

CC(C)C(NC(=O)C(CC(=O)O)NC(=O)C(CCCCN)NC(=O)C(N)CCCN=C(N)N)C(=O)NC(Cc1ccc(O)cc1)C(=O)O (stereo unspecified) (H-RKDVY-OH; configuration not given here)
inactive: [2] | [3] | [1] | DIV14 | DIV17 | ICS | W2

CCC(C)C1NC(=O)C(CCNCS(=O)(=O)O)NC(=O)C(NC(=O)C(CCNCS(=O)(=O)O)NC(=O)C(NC(=O)C(CCNCS(=O)(=O)O)NC(=O)CCCCC(C)C)C(C)O)CCNC(=O)C(C(C)O)NC(=O)C(CCNCS(=O)(=O)O)NC(=O)C(CCNCS(=O)(=O)O)NC(=O)C(C(C)CC)NC1=O (stereo unspecified) ({Heptanoyl(6-Me)}-[ξDab(CH2SO3H)]T[ξDab(CH2SO3H)][Dab][ξDab(CH2SO3H)]II[ξDab(CH2SO3H)][ξDab(CH2SO3H)]T; lactam 4-C; configuration not given here)
inactive: [4] | [7] | [8] | [3] | [1] | DIV14 | DIV17 | ICS | W2

CCC1NC(=O)C(NC(=O)c2ncccc2O)C(C)OC(=O)C(c2ccccc2)NC(=O)C2CC(=O)CCN2C(=O)C(Cc2ccccc2)N(C)C(=O)C2CCCN2C1=O (stereo unspecified)
inactive: [3] | [1] | CP260

O=C(/C=C/c1ccccc1)c1cccs1
inactive: [4] | [5]

COc1ccc(-c2nc3ccc(C4=C(C)CC(=O)NN4)cc3[nH]2)cc1
active: [2] 12.8 µM
inactive: [1] | CP260

NCCCC(N)CC(=O)NC1CNC(=O)C(C2CC(O)N=C(N)N2)NC(=O)/C(=C/NC(N)=O)NC(=O)C(CO)NC(=O)C(CO)NC1=O (stereo not drawn) (ξβ3hOrn-[Dap]SS[ΔAla(Z-3-ureido)][X2]; lactam 1-C; configuration not given here)
inactive: [2] | [3] | [1] | CP260 | W2

O=C(OCC1OC(OC(=O)c2cc(O)c(O)c(OC(=O)c3cc(O)c(O)c(O)c3)c2)[C@@H](OC(=O)c2cc(O)c(O)c(OC(=O)c3cc(O)c(O)c(O)c3)c2)C(OC(=O)c2cc(O)c(O)c(OC(=O)c3cc(O)c(O)c(O)c3)c2)C1OC(=O)c1cc(O)c(O)c(OC(=O)c2cc(O)c(O)c(O)c2)c1)c1cc(O)c(O)c(OC(=O)c2cc(O)c(O)c(O)c2)c1 (stereo partly specified)
active: [2] 12.8 µM | [3] 20.3 µM | [1] 22.4 µM | CP260 3.55 µM | DIV14 3.79 µM | DIV17 2.69 µM | ICS 2.51 µM | W2 1.51 µM
inactive: [6] | [7]

CC(C)CC1NC(=O)C(CCCN)NC(=O)C(C(C)C)NC(=O)C2CCCN2C(=O)C(Cc2ccccc2)NC(=O)C(CC(C)C)NC(=O)C(CCCN)NC(=O)C(C(C)C)NC(=O)C2CCCN2C(=O)C(Cc2ccccc2)NC1=O (stereo unspecified) (cyclo(FPV[Orn]LFPV[Orn]L); configuration not given here)
inactive: [4] | [7] | [8] | [2]
active: [3] 4.55 µM | [1] 12.6 µM | CP260 0.0009 µM | ICS 0.0003 µM | W2 0.0002 µM

Nc1nc2c(c(=O)[nH]1)N=C(CNc1ccc(C(=O)NC(CCC(=O)O)C(=O)O)cc1)CN2 (stereo unspecified)
inactive: [4] | [5]

CCC(Oc1ccccc1)C(=O)NC1C(=O)N2C1SC(C)(C)C2C(=O)O (stereo unspecified)
inactive: [3] | [1] | CP260 | DIV17 | ICS | W2

CC(=O)OCC1=C(C(=O)O)N2C(=O)C(NC(=O)Cc3ccccc3)C2SC1 (stereo unspecified)
inactive: [3] | [1] | CP260 | DIV14 | DIV17 | ICS | W2

CC(=O)OC1CCC2(C)C(=CCC3C2CCC2(C)C3C[C@@H]3O[C@]32C(C)=O)C1 (stereo partly specified)
inactive: [4]

CCOc1ccc(/C=C/C(=O)c2cccs2)cc1
inactive: [4]

CSCCC(N)C(=O)NC(CC(C)C)C(=O)NC(Cc1ccccc1)C(=O)O (stereo unspecified)
inactive: [4]
